The target of experiment [1] is Calcium and integrin-binding protein 1 (Homo sapiens) (UniProt Q99828). Nature of the experiment: Primary qHTS for Identification of Calcium Integrin Binding Protein 1 (CIB1) Competitor (AID 1508620).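 Further: GST tagged CIB1 binding a fluorescein labelled alphaIIb integrin peptide tracer; top concentration of the series differs between compounds; on the % scale 0 is the no-effect control and ±100 the full control effect.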 The essentials: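 Fluorescence polarization competition: CIB1-GST (1 uM final) preincubated with compound 15 min at room temperature, then FITC-labeled alphaIIb peptide (100 nM final) added for another 15 min. Polarization read at Ex 480/Em 540.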
Sequence of Calcium and integrin-binding protein 1 (Homo sapiens) (Q99828 whole entry, looked up): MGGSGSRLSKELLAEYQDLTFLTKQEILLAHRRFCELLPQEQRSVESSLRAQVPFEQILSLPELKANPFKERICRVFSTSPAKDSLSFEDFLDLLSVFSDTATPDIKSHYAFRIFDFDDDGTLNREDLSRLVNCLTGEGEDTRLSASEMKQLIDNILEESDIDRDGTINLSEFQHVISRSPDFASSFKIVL

The nature of experiment [2]: Primary qHTS for inhibitors of nuclear receptor binding SET domain protein 2 (NSD2) in an isogenic RCH-ACV NSD2 p.E1099K mutant (9B) (AID 1645876). Further: nearly all actives have a fitted effect of over 70% in size.
Experiment [3] in a line: Primary qHTS for inhibitors of nuclear receptor binding SET domain protein 2 (NSD2) in an RCH-ACV wild type WT cells (2C) (AID 1645877). Further: nearly all actives have a fitted effect of over 70% in size.
Experiment [4] has as its target Catechol O-methyltransferase (Homo sapiens) (UniProt P21964). Nature of the experiment: Confirmatory Screen for Target Class Profiling of Small Molecule Inhibitors of Methyltransferases (AID 1745852). On activity change, negative = inhibition: on the % scale 0 is the no-effect control and ±100 the full control effect. To be noted: MTase-Glo luminescence, SAH detection, recombinant enzyme; measured here: COMT max response; stronger effect = lower value.
For experiment [5], the target named is Guanidinoacetate N-methyltransferase (Homo sapiens) (UniProt Q14353). The experiment is described as above. As to conditions: MTase-Glo luminescence, SAH detection, recombinant enzyme; activity change, negative = inhibition: at 57.3 µM (top of the series) unless noted.
Experiment [6] deals with Nicotinamide N-methyltransferase (Homo sapiens) (UniProt P40261). The experiment is described as above. As to conditions: MTase-Glo luminescence, SAH detection, recombinant enzyme; measured here: NNMT max response; stronger effect = lower value.
Sequence of Nicotinamide N-methyltransferase (Homo sapiens) (P40261 whole entry, looked up): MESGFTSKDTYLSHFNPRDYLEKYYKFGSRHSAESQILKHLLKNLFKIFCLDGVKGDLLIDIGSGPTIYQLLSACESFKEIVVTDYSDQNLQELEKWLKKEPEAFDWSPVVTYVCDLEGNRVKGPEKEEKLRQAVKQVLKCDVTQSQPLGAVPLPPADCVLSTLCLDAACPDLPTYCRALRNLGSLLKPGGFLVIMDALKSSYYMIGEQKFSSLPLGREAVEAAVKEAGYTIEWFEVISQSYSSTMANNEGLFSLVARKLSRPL
In experiment [7] the target is Phenylethanolamine N-methyltransferase (Homo sapiens) (UniProt P11086). Described as above. As to conditions: MTase-Glo luminescence, SAH detection, recombinant enzyme; measured here: PNMT max response; stronger effect = lower value.
Sequence of Phenylethanolamine N-methyltransferase (Homo sapiens) (P11086 whole entry, looked up): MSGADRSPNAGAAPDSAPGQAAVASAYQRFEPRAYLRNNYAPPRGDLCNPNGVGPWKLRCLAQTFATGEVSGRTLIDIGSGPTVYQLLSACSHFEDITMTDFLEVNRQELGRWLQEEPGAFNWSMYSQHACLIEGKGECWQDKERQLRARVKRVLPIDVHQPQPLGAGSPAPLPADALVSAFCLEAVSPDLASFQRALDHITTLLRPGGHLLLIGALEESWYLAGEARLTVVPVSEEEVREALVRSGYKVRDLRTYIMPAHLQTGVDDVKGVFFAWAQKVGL
The target of experiment [8] is Rap guanine nucleotide exchange factor 3 (Homo sapiens) (UniProt O95398). Nature of the experiment: Confirmatory qHTS for agonist of cAMP-regulated guanine nucleotide exchange factor 3 (EPAC1) (AID 1645881).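 Further: EPAC1 catalysed release of BODIPY-GDP from Rap1B seen as fluorescence loss; 100% = effect of cAMP agonist control; nearly all actives have a fitted effect of over 75% in size.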
Sequence of Rap guanine nucleotide exchange factor 3 (Homo sapiens) (O95398 whole entry, looked up): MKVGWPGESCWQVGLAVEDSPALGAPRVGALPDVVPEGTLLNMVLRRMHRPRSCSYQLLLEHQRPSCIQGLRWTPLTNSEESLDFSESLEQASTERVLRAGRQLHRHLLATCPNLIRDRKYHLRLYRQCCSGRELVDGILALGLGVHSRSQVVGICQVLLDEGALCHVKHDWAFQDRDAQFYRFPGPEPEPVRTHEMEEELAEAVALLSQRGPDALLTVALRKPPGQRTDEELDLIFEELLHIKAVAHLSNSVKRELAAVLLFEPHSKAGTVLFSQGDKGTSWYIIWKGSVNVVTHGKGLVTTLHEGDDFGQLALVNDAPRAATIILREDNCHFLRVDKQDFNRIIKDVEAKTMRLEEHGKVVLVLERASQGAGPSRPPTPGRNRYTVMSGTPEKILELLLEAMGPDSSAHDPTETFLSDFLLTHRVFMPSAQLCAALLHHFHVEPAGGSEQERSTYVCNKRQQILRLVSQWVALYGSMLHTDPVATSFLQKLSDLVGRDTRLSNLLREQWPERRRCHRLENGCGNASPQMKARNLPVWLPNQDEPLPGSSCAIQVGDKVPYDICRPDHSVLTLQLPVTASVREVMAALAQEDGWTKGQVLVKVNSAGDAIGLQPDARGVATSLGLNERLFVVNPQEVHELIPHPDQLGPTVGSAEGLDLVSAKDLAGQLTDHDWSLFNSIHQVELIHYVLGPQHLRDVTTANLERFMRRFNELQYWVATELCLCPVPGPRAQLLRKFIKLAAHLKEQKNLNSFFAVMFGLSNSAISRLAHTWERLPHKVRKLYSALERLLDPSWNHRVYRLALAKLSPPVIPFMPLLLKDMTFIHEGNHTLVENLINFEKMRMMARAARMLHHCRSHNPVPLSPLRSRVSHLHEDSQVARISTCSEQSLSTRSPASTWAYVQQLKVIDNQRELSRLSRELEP
Experiment [9] concerns the target Rap guanine nucleotide exchange factor 4 (Homo sapiens) (UniProt Q8WZA2). Nature of the experiment: Confirmatory qHTS for agonist of cAMP-regulated guanine nucleotide exchange factor 4 (EPAC2) (AID 1645884).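 Further: nucleotide exchange releases bodipy-GDP from Rap1 and this lowers its fluorescence; on the % scale 0 is the no-effect control and ±100 the full control effect; nearly all actives have a fitted effect of over 65% in size.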

Inconclusive results are not listed. Activity calls are given as the source filed them. The call rests on the fitted dose curve; in most records, active means well fitted curve in the direction sought with a large enough effect; inconclusive means small, poorly fitted or top-dose-only effect, or another doubt; inactive means no such curve, though single readings can be large; an effect the other way counts as inactive or inconclusive.

Sequence of Catechol O-methyltransferase (Homo sapiens) (P21964 whole entry, looked up): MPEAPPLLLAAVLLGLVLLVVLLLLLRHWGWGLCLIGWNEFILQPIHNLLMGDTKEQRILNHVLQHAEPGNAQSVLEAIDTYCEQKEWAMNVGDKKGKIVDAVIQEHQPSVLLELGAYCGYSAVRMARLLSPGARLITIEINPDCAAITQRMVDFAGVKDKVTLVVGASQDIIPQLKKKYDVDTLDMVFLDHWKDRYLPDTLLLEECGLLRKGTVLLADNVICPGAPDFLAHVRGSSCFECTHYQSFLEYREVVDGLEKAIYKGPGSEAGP
Sequence of Rap guanine nucleotide exchange factor 4 (Homo sapiens) (Q8WZA2 whole entry, looked up): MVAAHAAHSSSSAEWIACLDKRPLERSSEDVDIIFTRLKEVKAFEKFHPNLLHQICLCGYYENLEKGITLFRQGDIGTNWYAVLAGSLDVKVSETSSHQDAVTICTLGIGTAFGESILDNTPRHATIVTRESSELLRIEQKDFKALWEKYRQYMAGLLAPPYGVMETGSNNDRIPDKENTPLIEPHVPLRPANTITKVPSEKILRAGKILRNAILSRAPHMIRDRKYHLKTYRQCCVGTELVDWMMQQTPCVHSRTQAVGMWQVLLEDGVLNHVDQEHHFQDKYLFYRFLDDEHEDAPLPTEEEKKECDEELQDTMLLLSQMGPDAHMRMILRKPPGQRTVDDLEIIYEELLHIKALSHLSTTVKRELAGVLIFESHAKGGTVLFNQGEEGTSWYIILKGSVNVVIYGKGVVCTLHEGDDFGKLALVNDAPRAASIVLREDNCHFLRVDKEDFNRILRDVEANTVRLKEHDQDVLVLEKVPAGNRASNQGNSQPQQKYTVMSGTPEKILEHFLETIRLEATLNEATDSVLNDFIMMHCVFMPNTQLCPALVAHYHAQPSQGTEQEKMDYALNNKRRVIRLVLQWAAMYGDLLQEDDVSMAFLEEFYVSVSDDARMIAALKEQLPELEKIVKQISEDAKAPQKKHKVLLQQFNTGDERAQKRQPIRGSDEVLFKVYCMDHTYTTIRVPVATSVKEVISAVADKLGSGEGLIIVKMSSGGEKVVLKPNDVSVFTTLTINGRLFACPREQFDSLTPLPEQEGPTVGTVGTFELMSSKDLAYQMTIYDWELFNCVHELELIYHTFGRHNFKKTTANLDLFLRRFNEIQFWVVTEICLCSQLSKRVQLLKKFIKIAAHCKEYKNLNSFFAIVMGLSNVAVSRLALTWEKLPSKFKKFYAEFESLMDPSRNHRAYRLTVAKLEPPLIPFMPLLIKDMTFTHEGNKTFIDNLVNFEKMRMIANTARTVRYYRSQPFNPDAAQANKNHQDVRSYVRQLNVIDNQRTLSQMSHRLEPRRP

Turning to `CC1(C)C2CCC1(C)C(OC(=O)C(O)(CC(=O)O)CC(=O)O)C2` (stereo unspecified), the Potency result in experiment [1], in [2] and in experiment [3] was “inactive” throughout. In addition, the results for the activity in experiment [4], in [6] and in experiment [7] were -73.1%, 1.63% and 2.73%, respectively. For the same compound, in experiment [5], the activity change, negative = inhibition was 0%.

For `C=C1C(=O)O[C@@H]2CC(C)=C([C@@H](C)CCCOC(C)=O)[C@@H](O)[C@H]12`, the Potency entry in experiment [1], in experiment [2] and in experiment [3] was “inactive” throughout. Besides, the activity was -78.5% in experiment [4], -0.922% in experiment [6] and -2.38% in [7]. The activity change, negative = inhibition in experiment [5] was 1.58%.

As to `COc1c(O)cc2c(c1O)C(=O)O[C@H](C)[C@H]2O`, the Potency entry in [1], in experiment [2] and in experiment [3] was “inactive” each time. For the same compound, the activity in [4] is -42.1%; in [6] it was 0.175%; in [7], 0.108%. Moreover, the activity change, negative = inhibition in [5] was 0.552%.

Regarding `CC1(C)CC[C@]2(C(=O)O[C@@H]3O[C@H](CO)[C@@H](O)[C@H](O)[C@H]3O)CC[C@]3(C)C(=CCC4[C@@]5(C)C[C@@H](O)[C@H](O)[C@@](C)(CO)C5[C@H](O)C[C@]43C)C2[C@@H]1O` (stereo partly specified), the Potency result in experiment [1], in experiment [2] and in experiment [3] was “inactive” in each case. Further, the values for the activity in experiment [4], in experiment [6] and in experiment [7] were -79.3%, 4% and 3.8%, respectively. For the same compound, in experiment [5], the activity change, negative = inhibition is 0% [at 19.1 µM].

As to `OC[C@H]1O[C@@H](OCCc2ccccc2)[C@H](O[C@@H]2OC[C@@H](O)[C@H](O)[C@H]2O)[C@@H](O)[C@@H]1O`, the Potency result in [1], in experiment [2] and in experiment [3] was “inactive” in each case. The activity was -76.4% in [4], 3.88% in experiment [6] and -1.31% in [7]. Besides, the activity change, negative = inhibition in experiment [5] was determined as 0% [at 29.8 µM].

With `CC1=C2CC3C(CCC3(C)O)C(C)(O)CC2OC1=O` (stereo unspecified), the Potency result in [1], in experiment [2] and in [3] was “inactive” each time. In addition, the activity in experiment [4] was -78.6%; in experiment [6], 0%; in [7], 0%. In addition, the activity change, negative = inhibition in experiment [5] came to 0%.

On to `C[C@@H]1O[C@@H](OC[C@H]2O[C@@H](OCc3ccccc3)[C@H](O)[C@@H](O)[C@@H]2O)[C@H](O)[C@H](O)[C@H]1O`, for which the Potency entry in experiment [1], in [2] and in experiment [3] was “inactive” throughout. Moreover, the activity in [4] is -64.3%; in experiment [6] it was -3.31%; in experiment [7], -2.48%. Besides, the activity change, negative = inhibition in experiment [5] is -3.1% [at 29.8 µM].

With `CC1CC(=O)C2=C(O1)OC1(C)CCC3C(C)(C)C4OC4C(=O)C3(C)C1C2` (stereo unspecified), the Potency result in experiment [1], in [2] and in [3] was “inactive” in each case. Further, the activity in [4] was -27.1%; in experiment [6] it was -84.6%; in [7] it was -2.49%. Also, in experiment [5], the activity change, negative = inhibition amounted to 0%.

Turning to `C=C1C[C@]23C[C@@]1(O)CC[C@H]2[C@@]12C=C[C@H](O)[C@@](C)(C(=O)O1)[C@H]2[C@@H]3C(=O)O`, the Potency entry in experiment [1], in experiment [2] and in experiment [3] was “inactive” each time. The outcome in [8] and in [9] was “inactive” in each case.

With `CC1=CC(=O)C(=C(C)C)CC2C(C)(O)CCC12O` (stereo unspecified), the Potency result in experiment [1], in experiment [2] and in experiment [3] was “inactive” in each case. In addition, the figures for the activity in experiment [4], in [6] and in experiment [7] were -81.2%, 2.29% and 1.07%, respectively. Also, the activity change, negative = inhibition in experiment [5] stood at 0.373%.

Regarding `C=C(C)[C@@H]1CC[C@]2(CO)CC[C@]3(C)[C@H](CC[C@@H]4[C@@]5(C)CC[C@H](O)C(C)(C)[C@@H]5CC[C@]43C)[C@@H]12`, the Potency result in [1], in [2] and in experiment [3] was “inactive” each time.

With `CCCCCOC(=O)Nc1nc(=O)n(C2O[C@H](C)[C@@H](O)[C@H]2O)cc1F` (stereo partly specified), the Potency result in [1], in experiment [2] and in [3] was “inactive” each time.

For the compound `COc1cc(/C=C/C(=O)OC[C@H]2O[C@@H](OC3OC=C(C(=O)O)C4C(O)CC(C)(O)C34)[C@H](O)[C@@H](O)[C@@H]2O)cc(OC)c1O` (stereo partly specified), the Potency entry in experiment [1], in experiment [2] and in [3] was “inactive” throughout. Moreover, the activity in experiment [4] is -54.7%; in [6], 0.931%; in experiment [7] it was -3.81%. For the same compound, in experiment [5], the activity change, negative = inhibition was -2.09% [at 19.1 µM].

For `COCc1c(O)c(C(=O)O)c(C)c2c1OC(=O)c1c(C)cc(O)c(CO)c1O2`, the Potency result in experiment [1], in [2] and in experiment [3] was “inactive” in each case. For the same compound, the figures for the activity in experiment [4], in experiment [6] and in experiment [7] were -62.5%, -3.54% and -4.35%, respectively. Besides, the activity change, negative = inhibition in experiment [5] was -4.52%.

For the compound `C=C[C@H]1[C@H](O[C@@H]2O[C@H](CO)[C@@H](O)[C@H](OC(=O)/C=C/c3ccc(O)c(OC)c3)[C@H]2O)OC=C2C(=O)OCC[C@]21O`, the Potency entry in [1], in experiment [2] and in experiment [3] was “inactive” each time. The activity in experiment [4] was -63.6%; in [6], -4.35%; in experiment [7], -4.62%. Further, the activity change, negative = inhibition in experiment [5] was -8.69% [at 29.8 µM].

`CC(=O)OC1CC(=O)C2(C)C3CC4=C(OC(C)CC4=O)OC3(C)CCC2C1(C)C` (stereo unspecified): the Potency result in experiment [1], in experiment [2] and in experiment [3] was “inactive” in each case. The figures for the activity in experiment [4], in experiment [6] and in experiment [7] were -40.9%, -81.2% and 0.0652%, respectively. For the same compound, in [5], the activity change, negative = inhibition came to 0.0637% [at 29.8 µM].

For `C/C(=C\CC/C(C)=C/CC[C@]1(C)CCc2cc(O)cc(C)c2O1)CC/C=C(\C)C(=O)O`, the Potency entry in experiment [1], in [2] and in experiment [3] was “inactive” each time. The figures for the activity in experiment [4], in [6] and in [7] were -20.5%, -14.3% and -0.0782%, respectively. In addition, the activity change, negative = inhibition in experiment [5] turned out to be 0% [at 29.8 µM].

For the compound `CC1=C[C@H]2[C@@H](CC1=O)[C@H](C)C[C@H](O)[C@H]2C(C)C`, the Potency result in [1] and in experiment [3] was “inactive” in each case.

Values taken from PubChem BioAssay (NCATS).
